Source: PubChem (SRMLSC)
Autofluor 339 = intrinsic fluorescence of library compounds, ex339/em460 – biochemical, MLSMR library, data from DPM-DC assay, artefact control, profiling panel. AID 709, 2007. 65,000 tested, 5.5% active. fluorescence fold increase at 10 µM. compound autofluorescence, ex339/em460 nm, NADH buffer; active compounds read high; 1 = no-compound wells, NADH background;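 active = at 10 µM, mean starting fluorescence two-fold or more over control wells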;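 also: signal is the first read of a kinetic run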
NADH coupling = inhibitors of PK/LDH coupling enzymes, profiling panel, artefact control, biochemical, MLSMR library | coupled PK/LDH NADH assays, four targets | IC50, µM (doses to about 10 µM), for inactives: at the top dose inhibition | 65,000 tested, 0.02% active;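 active = single-dose screening hits from any of four coupled enzyme assays that gave an IC50 when retested across doses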;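 also: the DPM-DC format reads NADH fluorescence rather than 340 nm absorbance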
A340 absorber = compound light absorbance at 340 nm, profiling panel, artefact control, biochemical, MLSMR library, data from PS, PMK, MK assays. fold change at 10 µM. 65,000 tested, under 10 active. compound absorbance at 340 nm, fold over control. AID 708, 2007;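 active = at 10 µM dose, initial 340 nm absorbance at least 2 fold that of control wells; inactive = change under 2 fold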;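 also: initial absorbance extrapolated from kinetic A340 decline of NADH oxidation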
Spn DPM-DC inh = S. pneumoniae DPM-DC inhibitors, primary screen, biochemical, PK/LDH-coupled NADH fluorescence; diphosphomevalonate decarboxylase (Streptococcus pneumoniae D39); purified DPM-DC; calls only at 10 µM; 65,000 tested, 0.49% active;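 active = the 320 compounds with the highest percent inhibition in the single-dose primary screen, excluding strongly autofluorescent ones, cut at about 32% in these data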;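 also: kinetic rate of NADH fluorescence loss reporting ADP formed by the decarboxylase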
Spn MK inh = S. pneumoniae MK inhibitors, primary screen, biochemical, PK/LDH-coupled NADH absorbance; purified MK, PK/LDH-coupled NADH absorbance 340 nm; inhibition, % at 10 µM; 65,000 tested, 0.48% active;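 active = ranked among the strongest by inhibition in the single 10 µM screen, a fixed top-ranked set picked for dose follow-up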
PMK inhibit = S. pneumoniae PMK inhibitors, primary screen, biochemical, mevalonate pathway, pilot trial included; purified PMK, PK/LDH-coupled NADH absorbance 340 nm; inhibition, % at 10 µM; 65,000 tested, 0.49% active; AID 539, 2006;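 active = top-ranked compounds by inhibition in the single 10 µM screen, taking a fixed number of the strongest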;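 also: 0% = full reaction with DMSO carrier and 100% = background rate without enzyme reaction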
* hit, by the source's call; i = inactive; / = no result given; + = active, no number. Sampled rows, rich in hits. Any-hit rate of the full collection: about 6.3%.

SMILES	Autofluor 339	NADH coupling	A340 absorber	Spn DPM-DC inh	Spn MK inh	PMK inhibit
Cn1cccc1C(C(=O)NC1CCCCC1)N(C(=O)Cc1cccs1)c1ccc2c(c1)OCO2 (stereo not given)	1.1	5%	1.1	i	6	8
Cc1sc(NC(=O)CSc2nnc(COc3ccccc3)n2C)c(C#N)c1C	2.1*	5%	1	i	9	17
COc1ccc(-c2nn(-c3ccccc3)cc2C(=O)N2CCOCC2)cc1	1.1	1%	1	i	1	2
CCOc1cc2[nH]c(=O)n(CCCCC(=O)N3CCCCCC3)c(=O)c2cc1OCC	1.9	4%	1	i	8	0
Cn1c(=O)c2ncn(CC(=O)Nc3ccc4oc(-c5cccc6ccccc56)nc4c3)c2n(C)c1=O	3.7*	6%	1.1	/	8	3
CCOC(=O)c1cccc(NC(=O)CN2C(=O)C3C4C=CC(C4)C3C2=O)c1 (stereo not given)	1.1	5%	0.98	i	6	10
CCNc1ccc2c(Cl)cc(=O)oc2c1	2.9*	1%	1	/	i	0
CC(C)(CSc1nncn1N)NS(=O)(=O)c1ccc(Cl)cc1	1.1	2%	1	i	5	6
CC(C)(C)c1ccc(S(=O)(=O)N2CCCC2C(=O)NC2=NCCS2)cc1 (stereo not given)	0.99	10%	1	i	0	6
CCOc1ccc2[nH]c(=O)c(CN(Cc3ccc(C)cc3)C(=O)N3CCCC3)cc2c1	2.6*	9%	1	i	0	11
CCOC(=O)N1CCC(N2CCN(c3cc(C)ccc3C)CC2)CC1	1.1	3%	1	i	8	0
CCOC(=O)c1nnn(-c2nonc2N)c1CN(C)C1CCCCC1	1.1	7%	0.99	i	1	19
CC(C)CCn1c(N)c(S(=O)(=O)c2cccs2)c2nc3ccccc3nc21	3*	3%	1	/	1	13
Brc1ccccc1-c1nnc2sc(-c3ccc4c(c3)OCCO4)nn12	2*	7%	1.1	i	6	11
Cc1cccc(NC(=O)CN(C)S(=O)(=O)c2cccc3nsnc23)c1C	1.1	4%	1	i	0	12
C=CCOC(=O)C1=C(C)NC(SCC(=O)NC(=O)OCC)=C(C#N)C1c1cccnc1 (stereo not given)	3.1*	14%	1.1	i	3	7
Nc1c(S(=O)(=O)c2cccs2)c2nc3ccccc3nc2n1Cc1ccc2c(c1)OCO2	2.7*	14%	1.1	+	2	6
CC(C)(C)NC(=O)c1ccc2c(c1)N(CC(=O)N1CCN(c3ccc(F)cc3)CC1)C(=O)C(C)(C)O2	0.95	10%	0.97	i	6	21
Nc1c(C(=O)NCCN2CCOCC2)c2nc3ccccc3nc2n1CCc1ccccc1F	3.9*	10%	1	/	18	2
COc1ccc(CCNC2=NCC(C)S2)cc1 (stereo not given)	1.1	5%	1	i	6	10
CCOC(=O)N1CCN(c2c(-c3ccccc3)c3cc(Cl)ccc3[nH]c2=O)CC1	2.5*	6%	1.1	i	3	1
Cc1cc(NCC2CCCO2)n2c(nc3ccccc32)c1C#N (stereo not given)	2.5*	2%	1	/	5	1
Cc1c(NC(=O)C2CCN(S(=O)(=O)c3ccccc3)CC2)c(=O)n(-c2ccccc2)n1C	1.1	21%	1	+	14	14
CCOc1ccc(Nc2nc(Cc3nnc(SCC(N)=O)o3)cs2)cc1	1	5%	1	i	2	28*
O=C(CSc1nnc(-c2ccccc2O)o1)Oc1ccc(OCc2ccccc2)cc1	4*	2%	1.1	/	2	2
SMILES	Autofluor 339	NADH coupling	A340 absorber	Spn DPM-DC inh	Spn MK inh	PMK inhibit
CCOC(=O)Nc1cc(C(=O)OC)cc(C(=O)OC)c1	1.1	8%	1	i	3	18
CCN(CC)CCOC(=O)c1c(C)oc2ccc(OC)cc12	1.1	7%	1	i	4	14
CCc1ccc(NC(=O)c2ccc3c(c2)C(=O)N(Cc2ccco2)C3=O)cc1	1.2	1%	1.1	i	3	1
N#CCCSCc1ccc(OCC(=O)O)cc1	1.1	2%	1	i	3	4
COc1ccc(C(=O)CSc2nnc(-c3ccc(C)cc3)o2)cc1	1.1	3%	1	i	12	10
COc1ccc(-c2nc3ccccc3c(=O)n2CCCN2CCOCC2)cc1	1.1	4%	1	i	4	8
N#Cc1nc(-c2ccc(Cl)cc2)oc1NCc1cccc2c1OCO2	3.8*	6%	1.1	/	8	3
N#Cc1nc(COc2ccc(F)cc2)oc1N1CCCC1	1.1	6%	0.98	i	7	10
CC(C)C(=O)N1CCN(c2nc(-c3ccccc3)c3c(c2C#N)CCCC3)CC1	2.2*	4%	1	/	3	2
Cc1cccn2c(=O)c3cc(C(=O)NC(C)C)c(=N)n(Cc4ccncc4)c3nc12	3.7*	7%	1	/	9	4
COC(=O)C1CCN(C(=O)c2ccc(NC(C)=O)cc2)CC1	1.1	2%	1	i	0	5
N#Cc1c(C(F)(F)F)cc(C2CC2)[nH]c1=O	2.1*	5%	1.1	/	3	7
Cc1cccc(NCC(O)Cn2cnc3c2c(=O)n(C)c(=O)n3C)c1 (stereo not given)	1.2	1%	1	i	4	0
FC(F)(F)c1cccc(N2CCN(Cc3cccnc3)CC2)c1	1	9%	1	i	56*	1
Cc1cccn2c(=O)c3cc(C(=O)N4CCN(C(=O)c5ccco5)CC4)n(C)c3nc12	5*	4%	1.1	/	0	7
COCC(=O)Nc1nnc(-c2cccs2)s1	1.9	5%	1.1	i	0	4
CCNc1nc(NC(C)(C)C)nc(N(C#N)CC)n1	1	8%	0.98	i	0	25*
Cc1ccc2nc3c(cc(C(=O)NCc4cccnc4)c(=N)n3C(C)C)c(=O)n2c1	5*	7%	1	/	3	11
O=C(NCc1cccs1)c1cnn2cccnc12	2.1*	6%	1.1	i	4	0
CCOC(=O)c1cc2c(=O)n3ccccc3nc2n(Cc2ccccc2)c1=N	2.5*	4%	0.98	/	3	20
COc1ccc(CCNC(=O)CSc2nc(-c3ccco3)cc(C(F)(F)F)n2)cc1OC	1.1	3%	1.1	i	4	4
CCn1c2ccccc2c2nc3ccccc3nc21	2	3%	1.1	/	6	0
